Screening data as filed in PubChem.
Shown are actives, neighbours in structure and some others; about 2% of the full set was active somewhere.
F-actin modifier: cytoskeleton assembly modification; HUVEC TNFa F-actin phalloidin imaging, high content; inhibition, % at 2 µM; actives 0.18% (n = 91,000); AID 836;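 active = inhibition above the batch mean plus 3 SD and confirmed as a hit by visual image inspection, cut at about 30% in these data, passing the limit was not always enough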
TNFa cytotox: HUVEC cytotoxicity counter-screen, TNF alpha stimulated; actives 0.17% (n = 93,000); HUVEC TNFalpha-stimulated, Hoechst cell count, imaging; AID 848; cell count reduction, % at 2 µM;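 active = cell count reduction exceeding the screen mean by over 5 SD, scaled to untreated wells per plate, cut at about 78% in these data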;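 also: cells counted after 24 h of TNF alpha exposure following the 1 h pretreatment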
PLAP activator: activates human placental alkaline phosphatase; actives 1.2% (n = 96,000); AID 696; P05187; purified PLAP enzyme, luminescent substrate read-out; stronger effect = higher value; activation fold at 20 µM; in the data active = activation fold above about 2
E-sel TNF inh: blocks E-selectin expression induced by TNF alpha; HUVEC TNFa-induced E-selectin immunofluorescence, high content; inhibition, % at 2 µM; actives 0.71% (n = 120,000);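 active = inhibition above the batch mean plus 3 SD, and confirmed as a hit on visual image review, cut at about 43% in these data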;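 also: 0% = TNF-stimulated DMSO wells and 100% = unstimulated control wells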
VCAM1 TNFa inh: reduces TNF alpha induced VCAM1 expression in HUVEC; HUVEC TNFa-induced VCAM-1 immunofluorescence, high-content imaging; inhibition, % at 2 µM; actives 0.48% (n = 95,000); AID 802;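 active = inhibition above the batch mean plus 3 SD, with images confirmed as a hit by eye, cut at about 37% in these data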;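 also: 0% = TNF-stimulated DMSO wells and 100% = unstimulated control wells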
* hit, by the source's call.

O=C(Nc1nnc(C2CC2)o1)c1ccc(S(=O)(=O)N2CCCc3ccccc32)cc1 was read as F-actin modifier -6, TNFa cytotox 17, PLAP activator 2.5* and VCAM1 TNFa inh 21.
For CCOC(=O)N1CCN(C(=O)CCCn2c(=S)[nH]c3ccc(Br)cc3c2=O)CC1 the results were F-actin modifier -1, TNFa cytotox -18, PLAP activator 2*, E-sel TNF inh -15 and VCAM1 TNFa inh 8.
Screening COC(=O)c1c(C(=O)OC)c2ccncn2c1Cl returned F-actin modifier 3, TNFa cytotox -26, PLAP activator 2.4*, E-sel TNF inh 2 and VCAM1 TNFa inh 10.
`Cc1ccc(N2CC(C(=O)Nc3ccc4c(c3)OCO4)CC2=O)cc1` (centres undefined) gave F-actin modifier 23, TNFa cytotox 89*, PLAP activator 1.2, E-sel TNF inh 17 and VCAM1 TNFa inh 8.
Cc1cc(=O)[nH]c(-n2[nH]c3c(c2=O)CCCC3)n1 was read as F-actin modifier -21, TNFa cytotox 7, PLAP activator 2.6*, E-sel TNF inh -2 and VCAM1 TNFa inh -17.
`CC1=CC2=NC(=O)CC(C)(C(=O)N(CC(=O)NC(C)(C)C)Cc3cccs3)N2C=C1` (centres undefined) gave F-actin modifier -42, TNFa cytotox 14, PLAP activator 0.9, E-sel TNF inh -9 and VCAM1 TNFa inh 5.
Cc1nnc(SCc2nnc(-c3ccccc3Br)o2)n1-c1ccccc1 was read as F-actin modifier -10, TNFa cytotox -5, PLAP activator 1.5, E-sel TNF inh -15 and VCAM1 TNFa inh -2.
Screening CC(=O)C1=C(C)NC(SCc2cccc3ccccc23)=C(C#N)C1c1ccco1 (centres undefined) returned E-sel TNF inh 67*.
For O=C(c1ccc(S(=O)(=O)c2cccc(Cl)c2)c([N+](=O)[O-])c1)N1CCN(Cc2ccccc2)CC1 the results were E-sel TNF inh 1.
For COc1ccccc1Nc1nc2ccccc2[nH]1 the results were F-actin modifier -2, TNFa cytotox -13, PLAP activator 1.1, E-sel TNF inh -1 and VCAM1 TNFa inh 23.
For C=CCc1ccc(OCC(O)CN2CCCCC2)c(OC)c1 (centres undefined) the results were F-actin modifier 7, TNFa cytotox -16, PLAP activator 0.8, E-sel TNF inh 0 and VCAM1 TNFa inh -10.
Screening COc1ccc2nc(SCC(=O)Nc3ccccc3C#N)[nH]c2c1 returned F-actin modifier -10, TNFa cytotox 10, PLAP activator 2.1*, E-sel TNF inh -5 and VCAM1 TNFa inh 11.
Cc1cc(=O)n(-c2ccc3ccccc3n2)[nH]1 was read as PLAP activator 2.3* and E-sel TNF inh -5.
For COc1ccc(S(=O)(=O)N(CC(N)=O)C2CCCCC2)cc1Cl the results were F-actin modifier 5, TNFa cytotox -13, PLAP activator 1.5, E-sel TNF inh 45* and VCAM1 TNFa inh -3.
For Cc1cccc(NC2=NCC(=O)N2Cc2cccs2)c1 the results were E-sel TNF inh 0.
O=[N+]([O-])c1ccc(-n2nncc2-c2ccc(Cl)cc2)cc1 was read as F-actin modifier -6, TNFa cytotox -17, PLAP activator 0.8, E-sel TNF inh 1 and VCAM1 TNFa inh 15.
For CCCCNC(=O)Nc1nnc(-c2ccc(OCC)cc2)o1 the results were F-actin modifier 9, TNFa cytotox -32, PLAP activator 1.1, E-sel TNF inh 8 and VCAM1 TNFa inh -1.
For CCc1cc(C(=O)NNC(=S)NCC2CCCO2)cs1 (centres undefined) the results were F-actin modifier 16, TNFa cytotox -24, PLAP activator 2.2*, E-sel TNF inh -5 and VCAM1 TNFa inh 1.
CCOc1ccc(NC(=O)COC(=O)C23CC4CC(CC(C4)C2)C3)c([N+](=O)[O-])c1 was read as E-sel TNF inh 95*.
Screening CCOCCCn1c(=N)c(C(=O)Nc2cc(C)on2)cc2c(=O)n3ccccc3nc21 returned F-actin modifier 13, TNFa cytotox -23, E-sel TNF inh -13 and VCAM1 TNFa inh 0.
`CCOC(=O)c1sc2nc(CN3CCN(c4cccc(C(F)(F)F)c4)CC3)[nH]c(=O)c2c1C` gave E-sel TNF inh -2.
Screening CCOC(=O)c1c(-c2cccs2)csc1NC(=O)CNCCN1CCOCC1 returned F-actin modifier 18, TNFa cytotox -34, PLAP activator 2*, E-sel TNF inh 0 and VCAM1 TNFa inh 8.
`CSc1cccc(NC(=O)C2CCCN(S(=O)(=O)c3ccc(F)cc3)C2)c1` (centres undefined) gave F-actin modifier 4, TNFa cytotox 12, PLAP activator 1.1, E-sel TNF inh 59* and VCAM1 TNFa inh 13.
Cc1cccc(C)c1NC1=NC2(CCCCC2)N=C(N)N1 was read as F-actin modifier 10, TNFa cytotox -25, PLAP activator 1 and VCAM1 TNFa inh 7.
